Laboratory results as given in PubChem BioAssay (NCI).
Several values for one entry are separate records, joined by “and”; a condition that tells them apart may be missing. Equal entries are not always repeated. This is part of a sample that, as a whole, favours compounds with a hit. Of some 83,000 tested, about 20% had one in any assay.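 Note: values are percent growth. 100 is the growth of untreated cells, values between 100 and 0 indicate rising inhibition; between -100 and 0 indicates cell death.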 Activity calls are given as the source filed them. The calls were made as follows: active = growth percent below 10; inactive = the rest.

How the values were obtained:
Assay in all cases: NCI-60 one-dose screen, 48 h (100 = growth as untreated, 0 = no growth, -100 = all killed)
Details in all cases: 10 µM unless noted
[1] = system: NCI-H23 lung
[2] = system: NCI-H226 lung
[3] = system: NCI-H322M lung
[4] = system: HOP-62 NSCLC
[5] = system: NCI-H460 lung
[6] = system: HOP-92 NSCLC
[7] = system: NCI-H522 lung
[8] = system: A549/ATCC NSCLC
[9] = system: 786-0 renal
[10] = system: COLO 205 colon
[11] = system: DU-145 prostate
[12] = system: K-562 leukemia
[13] = system: MALME-3M melanoma
[14] = system: MDA-MB-231 breast
[15] = system: RXF 393 renal
[16] = system: SF-268 CNS
[17] = system: SF-295 CNS
[18] = system: SF-539 CNS
[19] = system: UACC-257 melanoma
[20] = system: M14 melanoma

SMILES | growth [1] | growth [2] | growth [3] | growth [4] | growth [5] | growth [6] | growth [7] | growth [8] | growth [9] | growth [10] | growth [11] | growth [12] | growth [13] | growth [14] | growth [15] | growth [16] | growth [17] | growth [18] | growth [19] | growth [20]
COc1cc(CO)cc2cc3ccccc3nc12 | 97.3% (inactive) | 79.4% (inactive) | 115% (inactive) | 95.7% (inactive) | 105% (inactive) | 103% (inactive) | 96.8% (inactive) | 104% (inactive) | 97.8% (inactive) | 107% (inactive) | 106% (inactive) | 90.7% (inactive) | 112% (inactive) | 101% (inactive) | 115% (inactive) | 100% (inactive) | 102% (inactive) | 102% (inactive) | 105% (inactive) | 105% (inactive)
COc1ccc(CCNC(=O)COc2cc3c(Nc4ccc(F)c(Cl)c4)ncnc3cc2OC)cc1OC | 92.5% (inactive) | 98.5% (inactive) | 27.3% (inactive) | 95.7% (inactive) | 95.7% (inactive) | 87.9% (inactive) | 70.2% (inactive) | 84.8% (inactive) | 89.4% (inactive) | 102% (inactive) | 58% (inactive) | 112% (inactive) | 86.9% (inactive) | 94.4% (inactive) | 96% (inactive) | 85.7% (inactive) | 98.1% (inactive) | 103% (inactive) | 110% (inactive) | 101% (inactive)
COc1ccc(/C=C2/C(=O)N=C3N2NC(c2ccccc2)=CN3c2ccccc2)cc1 | 86.4% (inactive) | 93.2% (inactive) | 103% (inactive) | 105% (inactive) | 106% (inactive) | 102% (inactive) | 101% (inactive) | 104% (inactive) | 98.6% (inactive) | 121% (inactive) | 114% (inactive) | 108% (inactive) | 102% (inactive) | 107% (inactive) | 89.7% (inactive) | 98.5% (inactive) | 103% (inactive) | 94.8% (inactive) | 108% (inactive) | 98.3% (inactive)
Nc1c(C(=O)Nc2ccncc2)sc2nc3c(cc12)CCCCCCCC3 | -63.2% (active) | 17.6% (inactive) | -54.4% (active) | -74.2% (active) | -66.7% (active) | -76.2% (active) | -84.9% (active) | -62.7% (active) | -93.9% (active) | -83.2% (active) | -75.5% (active) | -52% (active) | -84.6% (active) | -72.7% (active) | -80.6% (active) | -62.4% (active) | -77% (active) | -91.7% (active) | -75.7% (active) | -80.1% (active)
Cc1nc2cccc(NCCCCC(=O)NO)c2c(=O)n1-c1ccccc1 | 69.3% (inactive) | 83.9% (inactive) | 66.1% (inactive) | 50.3% (inactive) | 76.5% (inactive) | 43.3% (inactive) | 43.5% (inactive) | 78.8% (inactive) | 69.7% (inactive) | 62.4% (inactive) | 58.1% (inactive) | 40.9% (inactive) | 23.4% (inactive) | 77.1% (inactive) | 49.2% (inactive) | 74.6% (inactive) | 82.9% (inactive) | 49.9% (inactive) | 42.7% (inactive) | 50.4% (inactive)
O=C(N=Nc1c(O)[nH]c2ccccc12)Nc1ccccc1Cl | 80.1% (inactive) | 87.1% (inactive) | 73.5% (inactive) | 104% (inactive) | 92.1% (inactive) | 90.3% (inactive) | 78.6% (inactive) | 107% (inactive) | 96.9% (inactive) | 105% (inactive) | 98.8% (inactive) | 88.1% (inactive) | 96.9% (inactive) | 85.1% (inactive) | 101% (inactive) | 96.8% (inactive) | 94.1% (inactive) | 95.7% (inactive) | 92% (inactive) | 94.7% (inactive)
CCN(CC)CC(=O)Nc1ccc2ncnc(Nc3ccc(Oc4cccc(F)c4)c(Cl)c3)c2c1 | 74.9% (inactive) | 87.6% (inactive) | 65.6% (inactive) | 80.4% (inactive) | 36.9% (inactive) | 39.5% (inactive) | 64.6% (inactive) | 55.7% (inactive) | 59.7% (inactive) | 68.8% (inactive) | 57% (inactive) | 2.08% (active) | 45.2% (inactive) | 49.3% (inactive) | 43.2% (inactive) | 58.8% (inactive) | 87.2% (inactive) | 83.5% (inactive) | 67.2% (inactive) | -33.8% (active)
COC(=O)N/N=C/c1c[n+]([O-])c2ccccc2[n+]1[O-] | 98.6% (inactive) | 109% (inactive) | 98.3% (inactive) | 22.7% (inactive) | 105% (inactive) | 96.5% (inactive) | 92.9% (inactive) | 93.1% (inactive) | 93.8% (inactive) | -45.4% (active) | 114% (inactive) | 103% (inactive) | 108% (inactive) | 110% (inactive) | 125% (inactive) | 106% (inactive) | 93.4% (inactive) | 101% (inactive) | 95.1% (inactive) | 106% (inactive)
O=C1OCC2=C1C(c1cccc(C(F)(F)F)c1)c1cc3c(cc1N2CCO)CCC3 (stereo not drawn) | 25.7% (inactive) | 40.2% (inactive) | 45% (inactive) | 15.9% (inactive) | 3.4% (active) | 64.2% (inactive) | -18.4% (active) | 12.4% (inactive) | 17% (inactive) | -55.2% (active) | -6.77% (active) | 7.05% (active) | 43.9% (inactive) | 28.4% (inactive) | 49.7% (inactive) | 17.3% (inactive) | 1.03% (active) | -15.6% (active) | 67.8% (inactive) | 0.275% (active)
O=C(N/N=C/c1ccc(O)cc1O)c1cccc(Nc2ccnc(C(F)(F)F)c2)c1 | 27.5% (inactive) | 40.5% (inactive) | 22.7% (inactive) | 14.3% (inactive) | 22.2% (inactive) | 44.1% (inactive) | 41.5% (inactive) | 55.9% (inactive) | 5.8% (active) | 43% (inactive) | 17.7% (inactive) | 21.6% (inactive) | 2.77% (active) | 41.3% (inactive) | 44.9% (inactive) | 11.8% (inactive) | 20.4% (inactive) | 8.62% (active) | 36.3% (inactive) | -1.76% (active)
OB(O)c1ccsc1-c1nc2ccc3[nH]ncc3c2c2c1CCCC2 | 51.6% (inactive) | 72% (inactive) | 49.9% (inactive) | 52.2% (inactive) | 38.9% (inactive) | 65.3% (inactive) | 32.2% (inactive) | 46.7% (inactive) | 48.6% (inactive) | 41.2% (inactive) | 47.3% (inactive) | 55.9% (inactive) | 77.9% (inactive) | 70.3% (inactive) | 19.2% (inactive) | 58.9% (inactive) | 69.6% (inactive) | 45.2% (inactive) | 85.5% (inactive) | 41.4% (inactive)
O=C1CCc2c(sc3[nH]c(=S)n(Cc4ccc(Cl)cc4)c(=O)c23)C1 | -12.9% (active) | -8.6% (active) | 11.4% (inactive) | -11.5% (active) | 5.05% (active) | -44.2% (active) |  | 5.35% (active) | 21% (inactive) | -67.5% (active) | 23.7% (inactive) | 11% (inactive) | 1.17% (active) | -24.7% (active) | 5.18% (active) | 18.7% (inactive) | -6.67% (active) | -57.4% (active) | -14.9% (active) | 12.4% (inactive)
N#Cc1ccccc1-c1ccc(Cn2c(-c3cscn3)nc3c(Cl)cccc32)cc1 | 70.9% (inactive) | 66.2% (inactive) | 91.6% (inactive) | 97.4% (inactive) | 82.6% (inactive) | 63.7% (inactive) | 44.7% (inactive) | 72.3% (inactive) | 79.8% (inactive) | 107% (inactive) | 86.5% (inactive) | 49.2% (inactive) | 92.4% (inactive) | 79.7% (inactive) | 99.5% (inactive) | 71.3% (inactive) | 67.9% (inactive) | 82.9% (inactive) | 89.5% (inactive) | 87.1% (inactive)
Cc1ccc(/C=C(\C#N)c2cc3ccccc3[nH]2)cc1 | 66% (inactive) | 95.3% (inactive) | 87.7% (inactive) | 49.5% (inactive) | 30.6% (inactive) | 51.1% (inactive) | 13.7% (inactive) | 49% (inactive) | 72.7% (inactive) | 32.4% (inactive) | 73.1% (inactive) | 13.8% (inactive) | 67.7% (inactive) | 35.9% (inactive) | 82.8% (inactive) | 68.1% (inactive) | 68.2% (inactive) | 57.7% (inactive) | 72.4% (inactive) | 31.5% (inactive)
COc1cc2c(cc1OCCCOC1=C=C=C(c3ccc4c(c3)c3cc(-c5ccc(OCCCOc6cc7c(cc6OC)C(=O)N6CCC[C@H]6C=N7)cc5)ccc3n4S(=O)(=O)c3ccc(C)cc3)C=C1)N=C[C@@H]1CCCN1C2=O | 36.7% (inactive) | 22.8% (inactive) | 216% (inactive) | 116% (inactive) and 54.5% (inactive) | 15.5% (inactive) | 69.3% (inactive) | -8.9% (active) | 56.4% (inactive) | 115% (inactive) and 1.63% (active) | 49% (inactive) | -66.5% (active) | 8.45% (active) | 240% (inactive) | 23.3% (inactive) |  | -41.8% (active) | -26% (active) | 13.3% (inactive) | 52.6% (inactive) | 22.2% (inactive)
CCN1C(=O)N(c2ccccc2)C2NC(=S)N(/N=C/C=C/c3ccccc3)C21 (stereo not drawn) | 21.1% (inactive) | 2.92% (active) | 50.4% (inactive) | 37.9% (inactive) | 8.06% (active) | 28.8% (inactive) | 14.8% (inactive) | 24.9% (inactive) | 37.2% (inactive) | -8.16% (active) | 8.79% (active) | 8.8% (active) | 45.8% (inactive) | 15.7% (inactive) | 9.01% (active) | 31.9% (inactive) | 2.91% (active) | -27% (active) | 39.5% (inactive) | 0.94% (active)
